The source of these data is PubChem BioAssay (NCI).

This is part of a sample that, as a whole, favours compounds with a hit. Of some 83,000 tested, about 20% had one in any assay.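 The test compound was applied at a single concentration to cells in 96-well plates for 48 hours, and percent growth was recorded.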 Values without a mark were called inactive. The source made the active and inactive calls. Rule for the calls: active = growth percent below 10; inactive = the rest.

Among the test systems are NCI-H23 lung; NCI-H226 lung; NCI-H322M lung; HOP-62 NSCLC; NCI-H460 lung; HOP-92 NSCLC; NCI-H522 lung; A549/ATCC NSCLC; 786-0 renal; DU-145 prostate; K-562 leukemia; MALME-3M melanoma; MDA-MB-231 breast; RXF 393 renal; SF-268 CNS; SF-295 CNS; SF-539 CNS; UACC-257 melanoma; M14 melanoma.
Common to all, as to assay: NCI-60 one-dose screen, 48 h (100 = growth as untreated, 0 = no growth, -100 = all killed)
Holding throughout (settings): 10 µM unless noted

Take `Cc1cc2ccccc2c[n+]1CC(=O)c1ccc(-c2ccccc2)cc1`: the growth with NCI-H23 lung was 48.6%; in the experiment on NCI-H226 lung, 60.8%; with NCI-H322M lung it was 78.3%; with HOP-62 NSCLC, 67.1%; with NCI-H460 lung, 45.9%; with HOP-92 NSCLC it was 27.8%. In addition, the growth is 26.8% in the experiment on NCI-H522 lung; 53.3% in the experiment with A549/ATCC NSCLC; 65.9% in the experiment on 786-0 renal; 65.8% in the experiment with DU-145 prostate; 11% in the experiment with K-562 leukemia; 71.4% in the experiment with MALME-3M melanoma. In addition, the growth with MDA-MB-231 breast was 51.1%; with RXF 393 renal, 62.5%; in the experiment with SF-268 CNS, 73.4%; in the experiment with SF-295 CNS it was 42.4%; in the experiment with SF-539 CNS, 75.5%; in the experiment with UACC-257 melanoma it was 50.3%. In addition, the growth with M14 melanoma is 47.3%.
For the molecule `Cc1[nH]c2ncnc(Oc3ccc(NC(=O)Nc4ccc(Cl)c(C(F)(F)F)c4)cc3)c2c1C`, the growth in the experiment on NCI-H23 lung is 56.7%; in the experiment on NCI-H226 lung, 75.1%; with NCI-H322M lung, 69.6%; with HOP-62 NSCLC it was 59.3%; in the experiment with NCI-H460 lung, 36.1%; in the experiment with HOP-92 NSCLC, 91.9%. In addition, the growth with NCI-H522 lung was 25.3%; in the experiment with A549/ATCC NSCLC, 45.3%; with 786-0 renal it was 84%; in the experiment with DU-145 prostate, 66.4%; with K-562 leukemia it was 26.6%; with MALME-3M melanoma it was 61.6%. Also, the growth in the experiment on MDA-MB-231 breast was 44.6%; with RXF 393 renal, 74.3%; with SF-268 CNS it was 53%; in the experiment with SF-295 CNS, 62.4%; in the experiment with SF-539 CNS, 56%; with UACC-257 melanoma it was 64.2%. Also, the growth in the experiment on M14 melanoma is 52.1%.
With `Fc1ccc(N/N=C/c2ccc(-n3cccn3)cc2)cc1`, the growth in the experiment with NCI-H23 lung was 90.7%; with NCI-H226 lung, 92.3%; in the experiment with NCI-H322M lung, 99.9%; in the experiment with HOP-62 NSCLC, 82.1%; in the experiment on NCI-H460 lung, 106%; in the experiment with HOP-92 NSCLC, 105%. The growth in the experiment on NCI-H522 lung was 77.2%; in the experiment on A549/ATCC NSCLC, 93.7%; in the experiment with 786-0 renal, 104%; with DU-145 prostate, 93.8%; in the experiment with K-562 leukemia, 93.3%; in the experiment with MALME-3M melanoma it was 106%. Moreover, the growth in the experiment on MDA-MB-231 breast was 80.1%; with RXF 393 renal, 105%; with SF-268 CNS it was 81.3%; with SF-295 CNS, 87.6%; in the experiment on SF-539 CNS it was 100%; in the experiment with UACC-257 melanoma, 118%. Moreover, the growth with M14 melanoma was 88.8%.
For the molecule `COC(=O)/C=C1\SC(=Nc2cccc(OC)c2)N(CCc2c[nH]c3ccccc23)C1=O`, the growth in the experiment with NCI-H23 lung was 67.9%; in the experiment on NCI-H226 lung it was 98.2%; in the experiment on NCI-H322M lung, 76.8%; in the experiment on HOP-62 NSCLC, 53%; in the experiment on NCI-H460 lung, 80.7%; in the experiment with HOP-92 NSCLC, 46.6%. In addition, the growth was 28.4% in the experiment with NCI-H522 lung; 61.4% with A549/ATCC NSCLC; 76.7% in the experiment on 786-0 renal; 69.3% in the experiment on DU-145 prostate; 40.8% in the experiment on K-562 leukemia; 80.5% with MALME-3M melanoma. Also, the growth with MDA-MB-231 breast was 66.1%; in the experiment on RXF 393 renal, 49.2%; in the experiment on SF-268 CNS, 82.8%; in the experiment with SF-295 CNS, 61.9%; in the experiment on SF-539 CNS, 83.4%; with UACC-257 melanoma, 61.7%. The growth in the experiment on M14 melanoma was 64.9%.
Regarding `Cc1nccc2c3ccc(OCc4cn(-c5ccccc5)nn4)cc3n(CCCc3ccccc3)c12`, the growth in the experiment with NCI-H23 lung is 80.8%; with NCI-H226 lung it was 85.7%; in the experiment on NCI-H322M lung, 75.6%; in the experiment with HOP-62 NSCLC, 78.2%; with NCI-H460 lung it was 59.2%; with HOP-92 NSCLC it was 57.3%. Moreover, the growth is 57.5% in the experiment with NCI-H522 lung; 52.2% in the experiment with A549/ATCC NSCLC; 80% with 786-0 renal; 88.6% with DU-145 prostate; 36.5% with K-562 leukemia; 90.4% with MALME-3M melanoma. Further, the growth with MDA-MB-231 breast was 79.6%; in the experiment with RXF 393 renal, 69.7%; in the experiment on SF-268 CNS, 88.3%; in the experiment with SF-295 CNS, 74.8%; in the experiment with SF-539 CNS it was 78.2%; in the experiment on UACC-257 melanoma, 55.9%. For the same molecule, the growth in the experiment on M14 melanoma is 83.3%.
Take `COc1ccc(-c2nc(C#N)c(NCC(c3ccc(Cl)cc3)N3CCCCC3)o2)cc1` (configuration not stated): the growth is 91.7% in the experiment with NCI-H23 lung; 96% in the experiment on NCI-H226 lung; 83.7% in the experiment on NCI-H322M lung; 107% in the experiment with HOP-62 NSCLC; 101% in the experiment with NCI-H460 lung; 89.3% in the experiment on HOP-92 NSCLC. Further, the growth is 84.6% in the experiment on NCI-H522 lung; 93.5% with A549/ATCC NSCLC; 92.5% in the experiment with 786-0 renal; 94% in the experiment on DU-145 prostate; 76.7% in the experiment on K-562 leukemia; 91.4% in the experiment with MALME-3M melanoma. The growth in the experiment with MDA-MB-231 breast is 102%; with RXF 393 renal it was 71.8%; with SF-268 CNS, 89.7%; with SF-295 CNS it was 96.1%; in the experiment with SF-539 CNS it was 101%; with UACC-257 melanoma, 109%. The growth in the experiment on M14 melanoma is 92.7%.
For the molecule `CCn1cc(C(=O)O)c(=O)c2cc(F)c(N3CCN(CC(=O)Nc4ccc(/C(C)=N/OC)cc4)CC3)cc21`, the growth was 90.6% in the experiment with NCI-H23 lung; 97.9% with NCI-H226 lung; 80.2% with NCI-H322M lung; 88.8% in the experiment on HOP-62 NSCLC; 104% with NCI-H460 lung; 84.8% with HOP-92 NSCLC. The growth in the experiment with NCI-H522 lung is 84.8%; with A549/ATCC NSCLC, 95.8%; in the experiment on 786-0 renal, 91.7%; in the experiment with DU-145 prostate, 104%; in the experiment with K-562 leukemia, 92.5%; with MALME-3M melanoma it was 103%. Further, the growth is 85.9% in the experiment with MDA-MB-231 breast; 100% in the experiment on RXF 393 renal; 94.1% in the experiment on SF-268 CNS; 92.3% in the experiment on SF-295 CNS; 92.7% with SF-539 CNS; 91.3% with UACC-257 melanoma. For the same molecule, in the experiment with M14 melanoma, the growth was 99.4%.
With `CN1CCN(C(=O)[C@@]2(C)CC[C@]3(C)CC[C@]4(C)C(=CC[C@@H]5[C@@]6(C)CC[C@H](OC(=O)c7cccnc7)C(C)(C)[C@@H]6CC[C@]54C)[C@@H]3C2)CC1`, the growth with NCI-H23 lung is 75.3%; in the experiment on NCI-H226 lung it was 95.2%; in the experiment with NCI-H322M lung, 94.9%; in the experiment on HOP-62 NSCLC it was 83.7%; in the experiment with NCI-H460 lung it was 11.7%; with HOP-92 NSCLC, 79.2%. The growth in the experiment on NCI-H522 lung was 98.6%; in the experiment with A549/ATCC NSCLC it was 69.8%; with 786-0 renal, 13%; in the experiment on DU-145 prostate it was 78.7%; in the experiment on K-562 leukemia, -24.1% (active); in the experiment on MALME-3M melanoma, 60.2%. The growth is 48.4% in the experiment with MDA-MB-231 breast; 60.3% with RXF 393 renal; 85.4% in the experiment with SF-268 CNS; 67.8% with SF-295 CNS; 59.8% in the experiment with SF-539 CNS; 58.6% in the experiment on UACC-257 melanoma. Besides, in the experiment with M14 melanoma, the growth was 80.7%.
